The supplement of paper PMC6555819

System: LXRa:RXRa (NR concentration 270 nM, RXRa partner concentration 90 nM)
Experiment: PBM binding z-score (relative to random genomic background probes); higher = stronger binding; sequences stand for … in GC…GCGATTGACAGCGTAGAATGAAGG
Summary of the method: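 Regression normalization was applied to scanned fluorescence from custom Agilent 4×180K protein-binding microarrays. Before scanning, arrays were incubated 1 h with ligand-free nuclear receptor dimers, and binding was detected with antibodies against each partner (one per run). Binding z-scores use the random background probes as reference.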

Compared with CGTCCAAGGTCGTAGGAGGTCAGTGAAGACAGAT, TCTGCTAGGTCAACGATGATCAGCTAATCTGCTA is lower in PBM binding z-score: 4.75 for the first, 1.96 for the second.

Going from TCAAATAGGTAAAGGTGAAAGTCGAACGATATGA to TCTATTAGTTGATTAGGGCAACTGAAACAGCGGA, the PBM binding z-score falls from 1.78 to 0.677.

Going from AGAATGAGGTAATACGTAGATCAGGGAAGAAAGT to ACTATTAGTTGACTTAGGACAACCGATACGACGC, the PBM binding z-score rises from 0.0343 to 0.291.

First: AGTCAAAGTTCAGGACGAAGTAACGTAAAGCACG
Second: TCTTGTAGATCAAGGGTTAAGAAAGCCGAAGCCT
The PBM binding z-score of the first is higher: 3.49 for the first, 0.813 for the second.

First: CGAACTAGGTCGGAACAGGACAGTGAAGGATGAT
Second: AGAACGAGGGCAATAAGTTGATAGCACGGGTGGC
The PBM binding z-score of the first is lower: -0.452 for the first, 0.268 for the second.

Going from AGAACGATGGCACGCTGAGTTGATAGCAGAGTAG to GATACAGGGTCAGCTAGAGGACAGAGTATGGAAA, the PBM binding z-score rises from -0.938 to 3.3.

Going from TCATATAGGTAAATGCTAGGTGAAAGTGCGATCT to GCTAGTTGGTCAGTAAAAGGTCAGACACCGGTCG, the PBM binding z-score rises from 1.17 to 3.15.

Compared with AGAATGAGGTTACCAAACATCAGGGAAACGCTTG, ACTCGGAAGACAAAGGTCAGAGCTACGCCAGTGA is higher in PBM binding z-score: 2 for the first, 3.7 for the second.

First: ACAGACAGGTTAGTGAAGGTAACTCAGCTGGACG
Second: TCTATTAGTTGACTAGGGCAACCGAAACAGCGGA
The PBM binding z-score of the first is lower: 0.393 for the first, 0.805 for the second.

First: ACTAGCAGGCCAAGTTTGGGTCACTTAAACAAAG
Second: CCTACTGGGCCACGAAAGCTCATTGATTCAGTGA
The PBM binding z-score of the first is higher: 0.217 for the first, -0.413 for the second.

Compared with ACTAGCAGGCCAGGTTTGGGTCACTCAAACAAAG, TAGCCTACGTCAGATCGGGCCAGTATACGCTATA is lower in PBM binding z-score: -0.164 for the first, -0.971 for the second.
